This is part of a sample that, as a whole, favours compounds with a hit. Of some 79,000 tested, about 15% had one in any assay. Activity calls are given as the source filed them. Cut-off read from the data, not from the text of the source: active = growth inhibition above about 70%; inactive = the rest.
Assays:
[1] = NCI Yeast Anticancer Drug Screen. Data for the wt1 strain (AID 149);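 note: 0% = growth of vehicle-treated wt1 cultures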; details: S. cerevisiae wt1 strain (SPY 50644) growth inhibition, active compounds read high
How it was run: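 Compounds are added to wt1 yeast cultures. Growth is then measured. Inhibition is expressed relative to vehicle-treated controls.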

[2] = NCI Yeast Anticancer Drug Screen. Data for the rad50EPP+ strain (AID 151);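 note: 0% = growth of vehicle-treated control cultures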; details: S. cerevisiae rad50 mutant strain, active compounds read high
How it was run: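 Compounds were applied to the rad50EPP+ yeast strain, which bears a defined DNA repair alteration, and growth inhibition was determined relative to vehicle-treated cultures.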

[3] = NCI Yeast Anticancer Drug Screen. Data for the mgt1 strain (AID 153); details: S. cerevisiae mgt1 mutant growth inhibition, active compounds read high
How it was run: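 Strain: mgt1 yeast, one of a set carrying defined DNA damage repair or cell cycle control alterations. Compound-treated growth compared with vehicle.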

[4] = NCI Yeast Anticancer Drug Screen. Data for the rad50 strain (AID 155);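 note: 0% = growth of vehicle-only cultures of the same strain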; details: S. cerevisiae rad50 strain growth inhibition, active compounds read high
How it was run: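 Inhibition values express reduced yeast growth in compound-treated cultures relative to vehicle-treated controls.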

[5] = NCI Yeast Anticancer Drug Screen. Data for the mec2-1 strain (AID 157); details: S. cerevisiae mec2-1 strain, active compounds read high
How it was run: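 Strain: mec2-1 (DNA repair/cell cycle alteration). Compound exposure, then growth measured; inhibition expressed relative to vehicle.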

[6] = NCI Yeast Anticancer Drug Screen. Data for the rad14 strain (AID 159);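 note: 0% = growth of vehicle-treated control cultures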; details: S. cerevisiae rad14 strain growth inhibition, active compounds read high
How it was run: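 A mutant yeast strain defective in DNA damage repair is treated with compound; inhibition of its growth is scored against untreated, vehicle-exposed cultures.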

[7] = NCI Yeast Anticancer Drug Screen. Data for the sgs1 mgt1 strain (AID 161);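 note: 0% = growth of cultures given vehicle only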; details: S. cerevisiae sgs1 mgt1 strain, active compounds read high
How it was run: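 Mutant yeast exposed to compound; growth scored against vehicle-only wells.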

[8] = NCI Yeast Anticancer Drug Screen. Data for the CLN2oe strain (AID 163);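 note: 0% = growth of vehicle-only control cultures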; details: S. cerevisiae CLN2oe strain, active compounds read high
How it was run: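 Growth of a genetically modified yeast strain is measured after compound exposure and compared with cultures given vehicle alone.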

[9] = NCI Yeast Anticancer Drug Screen. Data for the cln2 rad14 strain (AID 165);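 note: 0% = growth equal to vehicle treated cultures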; details: S. cerevisiae cln2 rad14 strain, active compounds read high
How it was run: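 Compounds are applied to the cln2 rad14 yeast strain, and growth is then compared with that of vehicle-treated cultures to give inhibition.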

[10] = NCI Yeast Anticancer Drug Screen. Data for the bub3 strain (AID 167); details: S. cerevisiae bub3 mutant strain, active compounds read high
How it was run: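 Steps: expose the mutant yeast strain to compound; grow alongside vehicle-treated cultures; measure growth; express inhibition against the vehicle cultures.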

[11] = NCI Yeast Anticancer Drug Screen. Data for the wt2 strain (AID 169);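 note: 0% = growth of vehicle-treated yeast cultures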; details: S. cerevisiae wt2 strain growth inhibition, active compounds read high
How it was run: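 This strain belongs to a panel of yeast strains with defined genetic alterations in DNA damage repair or cell cycle control. Compounds are applied, and growth inhibition is measured against vehicle-treated cultures.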

[12] = NCI Yeast Anticancer Drug Screen. Data for the mlh1 strain (AID 171);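 note: 0% = growth of vehicle-treated control cultures of the same strain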; details: S. cerevisiae mlh1 strain growth inhibition, active compounds read high
How it was run: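 Growth of the mutant yeast strain after compound exposure, expressed as inhibition relative to vehicle-only controls.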

[13] = NCI Yeast Anticancer Drug Screen. Data for the sgs1 strain (AID 173);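 note: 0% = growth of vehicle-only control cultures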; details: S. cerevisiae sgs1 mutant, active compounds read high
How it was run: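 Growth of a yeast strain bearing a defined genetic alteration is measured after compound treatment. Inhibition is expressed relative to vehicle-only controls.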

[14] = NCI Yeast Anticancer Drug Screen. Data for the mlh1 rad18 strain (AID 175); details: S. cerevisiae mlh1 rad18 strain growth inhibition, active compounds read high
How it was run: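 Read-out is yeast growth inhibition, calculated against vehicle-only controls. The compound was applied to a strain engineered with DNA damage repair alterations.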

[15] = NCI Yeast Anticancer Drug Screen. Data for the rad18 strain (AID 177); details: S. cerevisiae rad18 mutant growth inhibition, active compounds read high
How it was run: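 Growth of the mutant yeast strain after compound exposure, normalised to vehicle-only cultures.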

[16] = at 5.0 µM (retest, dose inferred, filed as 0.5)
[17] = at 50.0 µM (retest, dose inferred, filed as 5.0)

Measured: growth inhibition

O=C(O)CN(CCNC(=O)OCC1c2ccccc2-c2ccccc21)CCNC(=O)OCC1c2ccccc2-c2ccccc21
inactive: [1]; at 1.2 µM -1% | [1]; at 3.7 µM -4% | [1]; at 11.0 µM 2% | [2]; at 1.2 µM 0% | [2]; at 3.7 µM 4% | [2]; at 11.0 µM 5% | [2]; at 33.0 µM 7% | [2]; at 100.0 µM 5% | [3]; at 1.2 µM -4% | [3]; at 3.7 µM -1% | [3]; at 11.0 µM 9% | [4]; at 1.2 µM -3% | [4]; at 3.7 µM -9% | [4]; [16] -21% | [4]; at 11.0 µM 11% | [4]; [17] 36% | [5]; at 1.2 µM -3% | [5]; at 3.7 µM -5% | [5]; [16] -10% | [5]; at 11.0 µM -3% | [5]; [17] -6% | [6]; at 1.2 µM 0% | [6]; at 3.7 µM 1% | [6]; at 11.0 µM 34% | [7]; [16] -1% | [7]; [17] -4% | [8]; at 1.2 µM -1% | [8]; at 3.7 µM 1% | [8]; at 11.0 µM 2% | [9]; [16] 3% | [9]; [17] 15% | [10]; at 1.2 µM -1% | [10]; at 3.7 µM 0% | [10]; [16] -16% | [10]; at 11.0 µM 1% | [10]; [17] -9% | [11]; at 1.2 µM -3% | [11]; at 3.7 µM -3% | [12]; at 1.2 µM -1% | [12]; at 3.7 µM -3% | [12]; at 11.0 µM 11% | [13]; at 1.2 µM 0% | [13]; at 3.7 µM -1% | [13]; at 11.0 µM 9% | [14]; [16] 3% | [14]; [17] 62% | [15]; at 1.2 µM -2% | [15]; at 3.7 µM -2% | [15]; at 11.0 µM 4%
active: [1]; at 33.0 µM 71% | [1]; at 100.0 µM 94% | [3]; at 33.0 µM 98% | [3]; at 100.0 µM 95% | [4]; at 33.0 µM 97% | [4]; at 50.0 µM 93.7% | [4]; at 100.0 µM 94% | [5]; at 33.0 µM 98% | [5]; at 50.0 µM 95.3% | [5]; at 100.0 µM 96% | [6]; at 33.0 µM 98% | [6]; at 100.0 µM 95% | [7]; at 50.0 µM 95.5% | [8]; at 33.0 µM 96% | [8]; at 100.0 µM 90% | [9]; at 50.0 µM 93.5% | [10]; at 33.0 µM 93% | [10]; at 50.0 µM 95% | [10]; at 100.0 µM 94% | [11]; at 11.0 µM 75% | [11]; at 33.0 µM 98% | [11]; at 100.0 µM 95% | [12]; at 33.0 µM 98% | [12]; at 100.0 µM 96% | [13]; at 33.0 µM 97% | [13]; at 100.0 µM 94% | [14]; at 50.0 µM 95.1% | [15]; at 33.0 µM 95% | [15]; at 100.0 µM 94%
